Assay results reported in PubChem BioAssay (Tox21).
Inconclusive results are not listed. Entries that show only a call come without a potency. Activity calls are given as the source filed them. The call rests on the fitted dose curve; in most records, active means well fitted activation curve with a large enough effect in the repeat runs; inconclusive means weak or mixed curves; inactive means flat fitted curve, though single readings scatter.

Assay: A CellTox Green Cytotoxicity Assay to monitor cytotoxicity in HEK293 cells - 40 hour (AID 1224871); further: nearly all actives have a fitted effect of over 45% in size
Settings: CellTox Green fluorescence; series mostly up to 76.8 µM
Text: National Center for Advancing Translational Sciences [NCATS]
NIH Chemical Genomics Center [NCGC]
U.S. Environmental Protection Agency [EPA]
National Institutes of Environmental Health Sciences [NIEHS]
National Toxicology Program [NTP]
Cell-based models are critical for drug discovery. Determining the natural cytotoxic effects resulting from test compounds is an essential research activity. A CellTox Green Cytotoxicity Assay to monitor cytotoxicity in real time of continues cell culture during 40 hours of the compound treatment was used to screen Tox21 10K library compounds in Hek293 cells. CellTox Green Cytotoxicity Assay is a nonlytic, homogeneous, biofluorescent method to measure cytotoxicity in cell culture after experimental manipulation. The assay system uses a proprietary asymmetric cyanine dye that is excluded from viable cells but preferentially stains the dead cell's DNA. […] Viable cells produce no appreciable increases in fluorescence. Therefore, the fluorescence signal produced by the binding interaction with dead cell DNA is proportional to cytotoxicity.
The mixture of Hek293 cell suspension and reagents were dispensed at 600cells/6 ul/well in 1536-well tissue culture treated black solid bottom plates using a Multidrop dispenser. After the assay plates were incubated at a 37 C/5% CO2 incubator for 5 hours, 23 nL of compounds dissolved in DMSO, positive and negative controls was transferred to the assay plate by a pintool work station. The plates were incubated at 37 C for 40 hours. The fluorescence intensity were measured at 0h, 8h, 16h, 24h, 32h and 40h time points using ViewLux plate reader during compound treatment.
Potency means the concentration at half of the fitted maximal effect.

**Q.** With `CCC(C)(C)C1CCC(OC)CC1` (stereo not given) as the molecule, how does the Potency read?
**A.** The Potency was “inactive”.

**Q.** For `Cn1cnc2c(=O)[nH]c(N)nc21`, which Potency is on record?
**A.** Its Potency is “inactive”.

**Q.** Which Potency does the source give for `Cc1cc(C)c(NC(=O)CN(CC(=O)O)CC(=O)O)c(C)c1Br` here?
**A.** Its Potency is “inactive”.

**Q.** For `CC1(C)OC(=O)Nc2ccc(Br)cc21`, which Potency is on record?
**A.** Its Potency is “inactive”.

**Q.** With `Nc1ccn(C2CO[C@H](CO)O2)c(=O)n1` (stereo not given in full) as the molecule, how does the Potency read?
**A.** The Potency was 15.1 µM (active).

**Q.** With `COc1ccc(NC(C)=O)cc1` as the molecule, how does the Potency read?
**A.** Its Potency is “inactive”.

**Q.** For `CCn1c(=O)c2c(nc(/C=C/c3ccc(OC)c(OC)c3)n2C)n(CC)c1=O`, which Potency is on record?
**A.** The Potency was “inactive”.

**Q.** With `CCCOCC(C)OCC(C)O` (stereo not given) as the molecule, how does the Potency read?
**A.** The Potency was “inactive”.

**Q.** For `C#CC(O)CCCCC` (stereo not given), which Potency is on record?
**A.** Its Potency is “inactive”.

**Q.** For `COC(=O)c1ccc(C(=O)OC)c(C(=O)OC)c1`, which Potency is on record?
**A.** The Potency was “inactive”.

**Q.** With `Oc1ccc2c(c1)OC[C@@H](N1CCC(O)(c3ccc(F)cc3)CC1)[C@H]2O` as the molecule, how does the Potency read?
**A.** Its Potency is “inactive”.

**Q.** Which Potency does the source give for `C1=C\CC/C=C\CC/C=C\CC/1` here?
**A.** Its Potency is “inactive”.

**Q.** For `NCCNC(=O)c1ccc(Cl)cn1`, which Potency is on record?
**A.** Its Potency is “inactive”.

**Q.** For `COc1cc(C)cc(O)c1`, which Potency is on record?
**A.** The Potency was “inactive”.

**Q.** Which Potency does the source give for `CC(=O)c1ccc(C)cc1` here?
**A.** Its Potency is “inactive”.

**Q.** Which Potency does the source give for `Cc1cc(C)cc(OCC2CNC(=O)O2)c1` (stereo not given) here?
**A.** Its Potency is “inactive”.

**Q.** Which Potency does the source give for `Cc1ccccc1Br` here?
**A.** The Potency was “inactive”.

**Q.** For `COC[C@H](c1ccc(C(F)(F)F)cc1)N1CCN(C2(C)CCN(C(=O)c3c(C)ncnc3C)CC2)C[C@H]1C`, which Potency is on record?
**A.** The Potency was “inactive”.

**Q.** With `CNC(=O)c1c(I)c(NC(=O)CCCCC(=O)Nc2c(I)c(C(=O)O)c(I)c(C(=O)NC)c2I)c(I)c(C(=O)O)c1I` as the molecule, how does the Potency read?
**A.** The Potency was “inactive”.

**Q.** With `O=C(O)CCNC(=O)c1ccc(N=Nc2ccc(O)c(C(=O)O)c2)cc1` as the molecule, how does the Potency read?
**A.** The Potency was “inactive”.

**Q.** Which Potency does the source give for `CCCCC=O` here?
**A.** The Potency was “inactive”.

**Q.** Which Potency does the source give for `O=S(=O)(c1cccc2cnccc12)N1CCCNCC1` here?
**A.** The Potency was “inactive”.

**Q.** Which Potency does the source give for `OCCN1C[C@H](O)[C@@H](O)[C@H](O)[C@H]1CO` here?
**A.** Its Potency is “inactive”.

**Q.** With `CCCCCC[C@@H](CCC)C(=O)O` as the molecule, how does the Potency read?
**A.** Its Potency is “inactive”.

**Q.** With `CCCOc1ccccc1-c1nc2n[nH]nc2c(=O)[nH]1` as the molecule, how does the Potency read?
**A.** The Potency was “inactive”.

**Q.** Which Potency does the source give for `CC1=CC(C)C(C=O)C(C)C1` (stereo not given) here?
**A.** The Potency was “inactive”.

**Q.** For `CCCCCCC(=O)OCC`, which Potency is on record?
**A.** Its Potency is “inactive”.

**Q.** With `CCCCCN(CCCCC)C(=O)C(CCC(=O)O)NC(=O)c1ccc(Cl)c(Cl)c1` (stereo not given) as the molecule, how does the Potency read?
**A.** Its Potency is “inactive”.

**Q.** For `O=C(O)C1CCC1`, which Potency is on record?
**A.** The Potency was “inactive”.

**Q.** For `CC(=O)O[C@H](CC(=O)[O-])C[N+](C)(C)C`, which Potency is on record?
**A.** Its Potency is “inactive”.

**Q.** With `CC(C)(C)N(CCO)CCO` as the molecule, how does the Potency read?
**A.** Its Potency is “inactive”.

**Q.** With `CN(C)N=Nc1ccccc1` as the molecule, how does the Potency read?
**A.** Its Potency is “inactive”.

**Q.** For `CN(C)C(=O)C(CCN1CCC(O)(c2ccc(Cl)cc2)CC1)(c1ccccc1)c1ccccc1`, which Potency is on record?
**A.** Its Potency is 26.8 µM (active).

**Q.** For `C=C(C)[C@H]1CC=C(C)CC1`, which Potency is on record?
**A.** The Potency was “inactive”.

**Q.** Which Potency does the source give for `CO[Si](CCCNCCC[Si](OC)(OC)OC)(OC)OC` here?
**A.** The Potency was “inactive”.

**Q.** For `O=c1[nH]c(=O)n([C@H]2O[C@H](CO)[C@@H](O)[C@@H]2O)cc1/C=C\Br`, which Potency is on record?
**A.** The Potency was “inactive”.

**Q.** Which Potency does the source give for `CC(CCO)CCCC(C)(C)O` (stereo not given) here?
**A.** Its Potency is “inactive”.

**Q.** For `OC1OC[C@@H](O)[C@H](O)[C@H]1O` (stereo not given in full), which Potency is on record?
**A.** Its Potency is “inactive”.

**Q.** Which Potency does the source give for `Cc1ccc(Nc2ccc(O)c3c2C(=O)c2ccccc2C3=O)cc1` here?
**A.** Its Potency is “inactive”.

**Q.** With `C[N+](C)(C)CC[N+]1(C)Cc2c(Cl)c(Cl)c(Cl)c(Cl)c2C1` as the molecule, how does the Potency read?
**A.** Its Potency is “inactive”.
